The source of these data is article PMC11062922 (Nature Chemical Biology, 2023).

Like-named read-outs stand apart in the source and are kept apart here.

Parameters in all cases: species or system human, MV4-11 + K-562 + COLO205 + SK-N-BE2 + OVCAR-8
One test deals with ATM. Conditions: read-out: apparent Kd; compound concentrations:100 nM and 1000 nM (sheet 'Samples'); n = 1.
For the next test, the system named is AURKA. Conditions: read-out: apparent Kd, n = 1.
For another test, the system named is BCR. Conditions: read-out: apparent Kd, n = 1.
The subject of a further test is CAMKK2. The conditions noted are these: read-out: apparent Kd, n = 1.
For the next test, the system named is CHEK1. The conditions noted are these: read-out: apparent Kd, n = 1.
In another test the test system is EPHA4. Conditions: read-out: apparent Kd, n = 1.
Another test relates to EPHA5. The conditions noted are these: read-out: apparent Kd, n = 1.
In the next test the test system is EPHB2. Conditions: read-out: apparent Kd, n = 1.
For a further test, the system named is EPHB4. The conditions noted are these: read-out: apparent Kd, n = 1.
The test system of a further test is TNK1. Conditions: read-out: apparent Kd, n = 1.
The subject of another test is TNK2. Conditions: read-out: apparent Kd, n = 1.
The test system of a further test is MARK3. The conditions noted are these: read-out: apparent Kd, compound concentrations: 100 nM and 1000 nM (sheet 'Samples'), n = 1.
In another test the test system is PRKACA. Conditions: read-out: apparent Kd, compound concentrations: 100 nM and 1000 nM (sheet 'Samples'), n = 1.
The next test relates to PRKACB. Conditions: read-out: apparent Kd, compound concentrations: 100 nM and 1000 nM (sheet 'Samples'), n = 1.
A further test relates to PRKAG2. The conditions noted are these: read-out: apparent Kd, compound concentrations: 100 nM and 1000 nM (sheet 'Samples'), n = 1.
For another test, the system named is CSNK1D. Conditions: read-out: apparent Kd, n = 1.
In a further test the test system is MAPK10. Conditions: read-out: apparent Kd, n = 1.
The next test concerns MAPK9. The conditions noted are these: read-out: apparent Kd, compound concentrations: 100 nM and 1000 nM (sheet 'Samples'), n = 1.
The test system of the next test is CDK16. The conditions noted are these: read-out: apparent Kd; compound concentrations: 100 nM and 1000 nM (sheet 'Samples'), CATDS: 6.29330119004379E-3; n = 1.
For a further test, the system named is STK4. Conditions: read-out: apparent Kd; compound concentrations: 100 nM and 1000 nM (sheet 'Samples'), CATDS: 6.7227641521754398E-3; n = 1.
Where [1] appears, read: compound concentrations:100 nM and 1000 nM (sheet 'Samples').

On to `CN1C[C@@H]2Cn3c(c(C4=C(c5cn(C)c6ccccc56)C(=O)NC4=O)c4ccccc43)C[C@H]2C1.Cl` [RO0320234-001], for which the potency estimated from few doses is 29.7 nM with ATM; 368 nM in the test with AURKA (setting [1]); 57.1 nM with BCR (setting [1]); 1430 nM in the test with CAMKK2 (setting [1]); 1280 nM in the test with CHEK1 (setting [1]); 321 nM in the test on EPHA4 (setting [1]). The potency estimated from few doses in the test with EPHA5 (setting [1]) is 207 nM; in the test on EPHB2 (setting [1]), 52.9 nM; in the test on EPHB4 (setting [1]), 15.9 nM; in the test with TNK1 (setting [1]) it was 9.27 nM; in the test with TNK2 (setting [1]), 84.4 nM.
In the case of `O=C1N=C(NCCc2ccc(Cl)cc2)S/C1=C\c1ccc2ncccc2c1` [RO4498479-000], the potency estimated from few doses is 486 nM with AURKA (compound concentrations: 100 nM and 1000 nM (sheet 'Samples'), CATDS: 1.0602350822893101E-2); 215 nM in the test with BCR (compound concentrations: 100 nM and 1000 nM (sheet 'Samples'), CATDS: 1.6408594866795901E-2); 568 nM in the test with CAMKK2 (compound concentrations: 100 nM and 1000 nM (sheet 'Samples'), CATDS: 9.9016852028132405E-3); 1070 nM in the test on CHEK1 (compound concentrations: 100 nM and 1000 nM (sheet 'Samples'), CATDS: 7.8682297996918397E-3); 263 nM in the test with EPHA4 (compound concentrations: 100 nM and 1000 nM (sheet 'Samples'), CATDS: 1.4543255052935199E-2); 153 nM in the test on EPHA5 (compound concentrations: 100 nM and 1000 nM (sheet 'Samples'), CATDS: 2.0414571032165901E-2). Besides, the potency estimated from few doses in the test on EPHB2 (compound concentrations: 100 nM and 1000 nM (sheet 'Samples'), CATDS: 1.7636169639023699E-2) was 191 nM; in the test with EPHB4 (compound concentrations: 100 nM and 1000 nM (sheet 'Samples'), CATDS: 2.15431657098582E-2), 141 nM; in the test on MARK3 (CATDS: 8.4864305198955707E-3), 848 nM; in the test on PRKACA (CATDS: 8.4640851007318392E-3), 854 nM; in the test on PRKACB (CATDS: 9.3487346254019794E-3), 654 nM; with PRKAG2 (CATDS: 1.04447346657642E-2) it was 503 nM. For the same compound, the potency estimated from few doses in the test with TNK1 (compound concentrations: 100 nM and 1000 nM (sheet 'Samples'), CATDS: 1.8006750719606699E-2) is 185 nM; in the test with TNK2 (compound concentrations: 100 nM and 1000 nM (sheet 'Samples'), CATDS: 1.88242032678454E-2) it was 173 nM.
In the case of `Cl.NCc1ccc(-c2nc(-c3ccc(Cl)c(O)c3)c(-c3ccncc3)[nH]2)cc1` [SB-476429-A], the potency estimated from few doses in the test with CSNK1D (setting [1]) was 1290 nM.
Take `CCn1c(-c2nonc2N)nc2c(-c3ccccc3)ncc(OCCCN)c21.CCn1c(-c2nonc2N)nc2c(-c3ccccc3)ncc(OCCCN)c21.O=C(O)C(F)(F)F.O=C(O)C(F)(F)F` [GSK260205A]: the potency estimated from few doses in the test on CSNK1D (compound concentrations: 100 nM and 1000 nM (sheet 'Samples'), CATDS: 4.20751700104477E-2) is 469 nM; in the test on PRKACA (CATDS: 2.90938755589953E-2), 1480 nM; in the test with PRKACB (CATDS: 3.9372517693277299E-2), 557 nM.
In the case of `Cc1cccc2c(-c3ccncn3)c(-c3ccc(F)cc3)nn12` [GW515532X], the potency estimated from few doses with CSNK1D (compound concentrations: 100 nM and 1000 nM (sheet 'Samples'), CATDS: 0.213897093745788) is 1920 nM.
Turning to `COc1cccc2c(-c3ccncc3)c(-c3ccc(F)cc3)nn12` [GW468513X], the potency estimated from few doses was 52 nM in the test on CSNK1D (compound concentrations: 100 nM and 1000 nM (sheet 'Samples'), CATDS: 0.14597424406190301); 346 nM with MAPK10 (compound concentrations: 100 nM and 1000 nM (sheet 'Samples'), CATDS: 5.7634861461912698E-2); 218 nM in the test on MAPK9 (CATDS: 6.8874136988771595E-2).
With `Cc1cccc(-c2nc(Nc3ccncc3)c3sccc3n2)n1` [GW869641X], the potency estimated from few doses with CSNK1D (setting [1]) was 185 nM; in the test on MAPK10 (setting [1]), 1140 nM.
Take `Fc1ccc(-c2c(-c3ccncc3)[nH]c3cccnc23)cc1` [RO1153853-000]: the potency estimated from few doses in the test with CSNK1D (compound concentrations: 100 nM and 1000 nM (sheet 'Samples'), CATDS: 0.18196610661617901) is 99.4 nM; with MAPK9 (CATDS: 7.2614011783570201E-2), 541 nM.
As for `COc1ccc(Nc2ncc(C#N)c(Nc3ccccc3C(N)=O)n2)cc1N1CCN(C)CC1.Cl` [GSK1558669A], the potency estimated from few doses is 12 nM in the test on AURKA (compound concentrations: 100 nM and 1000 nM (sheet 'Samples'), CATDS: 3.9666626948294099E-2); 96.9 nM in the test on BCR (compound concentrations: 100 nM and 1000 nM (sheet 'Samples'), CATDS: 1.27803345453226E-2); 1430 nM with CAMKK2 (compound concentrations: 100 nM and 1000 nM (sheet 'Samples'), CATDS: 6.1789819356504504E-3); 1270 nM in the test with CDK16; 137 nM with CHEK1 (compound concentrations: 100 nM and 1000 nM (sheet 'Samples'), CATDS: 1.1194862883684801E-2); 783 nM with MAPK10 (compound concentrations: 100 nM and 1000 nM (sheet 'Samples'), CATDS: 6.8664179629566802E-3). Also, the potency estimated from few doses in the test on MAPK9 (CATDS: 7.8754696697006001E-3) was 427 nM; in the test with MARK3 (CATDS: 1.02819135302623E-2), 174 nM; with PRKAG2 (CATDS: 1.3647831185805001E-2), 82.8 nM; in the test on STK4, 872 nM; with TNK1 (compound concentrations: 100 nM and 1000 nM (sheet 'Samples'), CATDS: 3.9834731570335402E-2), 11.9 nM.
